Results filed as inconclusive are left out. Where a call stands in place of a potency, no number is given. Unmarked numbers belong to inactive results. The source made the active and inactive calls. Calls follow the shape of the dose curve; as a rule, active = well fitted cell-killing curve with a large enough effect; inconclusive = small, poorly fitted or top-dose-only effect, or effect the other way; inactive = flat fitted curve, though single readings scatter.

The record followed here is PubChem BioAssay (NCATS).
Potency is read from the fitted curve at half-maximal effect.

For the assay, the system named is CAOV3. The assay is described as follows: Primary qHTS to identify gynecologic anti-cancer compounds using libraries of approved drugs and bioactive compounds (AID 1345084). Also: nearly all actives have a fitted effect of over 55% in size. The conditions noted are these: Gynecologic cancer cell panel viability, ATPlite luminescence, 48 h; series mostly up to 57.5 µM. The source says: National Center for Advancing Translational Sciences [NCATS] Assay Overview: Chemotherapeutic drug responses vary from cancer to cancer and from patient to patient. These variations could be caused by a number of factors including patient genomic background, tumor mutations, tumor heterogeneity, and aspects of drug treatment. Chemotherapeutic drug resistance is also a common issue and can lead to ineffective treatment and patient death. Here we have profiled the cell killing effects of thousands of compounds to characterize the responses in three gynecological cancers, identify cancer-selective compounds, and understand the diversity of responses to these compounds from pan-cancer suppressors to single cell line selective compounds. In this assay, we screened a 7,914 compound drug library that included approved drug and bioactive compounds in six ovarian, three cervical, and […] placental cancer cell lines using the ATPlite assay for cell viability. […] The cervical cancer cell lines included HeLa, Ca Ski, and C-33 A. The placental cancer cell lines included JEG-3. HEK 293T cells were used as the control cell line to determine the selectivity index. ATPlite is a luminescence based assay reliant on the conversion of a luciferase substrate to light in the presence of ATP. As a cytotoxic compound will suppress growth and decrease the number of cells, the concentration of ATP will decrease, and less light signal will be detected in the well.
Assay Protocol Summary: 1,000 cells in 4 uL of media were dispensed into white, solid bottom 1536-well plates using a Multidrop Combi (Thermo Scientific). The Assay plates were incubated for 16 hours at 37 C with 5% CO2 in assay plates, followed by the addition of 23 nL of DMSO or drug dissolved in DMSO. Each compound was assayed in five concentrations (0.092, 0.46, 2.3, 11.5, and 57.5 uM), using the automated Wako 1536 Pin Tool workstation and incubated at 37 C with 5% CO2 48 hours. 4 uL of ATPlite, the ATP monitoring reagent, was then added to the each well of the assay plates using the Multidrop Combi reagent dispenser followed by incubation for 15 minutes at room temperature. The resulting luminescence was measured using the ViewLux plate reader.
A general note: In qHTS, concentration-response curves come from the screen itself.
Take `O=C(O)c1ccccc1O`: the Potency entry is “inactive”. On the same count and under the same terms, to `CS(=O)(=O)c1ccc([C@@H](O)[C@@H](CF)NC(=O)C(Cl)Cl)cc1` belongs “inactive”. Same read-out and setting: as for `COc1cc2[nH]c(=O)[nH]c(=O)c2cc1OC`, the entry is “inactive”; as for `CC(COc1ccccc1)NC(C)C(O)c1ccc(O)cc1` (stereo not given), “inactive”; as for `CCCCOC(=O)c1ccc(O)cc1`, “inactive”.

Take `O=C(O)COc1nn(Cc2ccccc2)c2ccccc12`: the Potency result was “inactive”. Same read-out and setting: as for `Cc1cccc(C)c1NC(=O)CN(CC(=O)O)CC(=O)O`, the entry is “inactive”.

Take `CN1CCC[C@@H]1Cc1c[nH]c2ccc(CCS(=O)(=O)c3ccccc3)cc12`: the Potency result was “inactive”. Still for that read-out and setting: to `CC1CC(OC(=O)C(O)c2ccccc2)CC(C)(C)N1C` (stereo not given) belongs “inactive”; to `Nc1cc(=O)[nH]c(N)n1`, “inactive”.

Consider `C=CCn1c(=O)n([C@@H]2O[C@H](CO)[C@@H](O)[C@H]2O)c2nc(N)[nH]c(=O)c21`, for which the Potency entry was “inactive”. Same read-out and setting: as for `CCN(CC)CCNC(=O)c1c(C)[nH]c(/C=C2\C(=O)Nc3ccc(F)cc32)c1C`, the figure is 25.1 µM (active). Take `CC(CN(C)C)CN1c2ccccc2CCc2ccccc21` (stereo not given): the Potency result was “inactive”. The same measure, in the same setting: as for `O=C(O)CN1C(=O)c2cccc3cccc(c23)C1=O`, the entry is “inactive”. Same read-out and setting: to `CC(=O)Oc1ccc(C2(c3ccc(OC(C)=O)cc3)C(=O)Nc3ccccc32)cc1` belongs “inactive”; to `CCCCC/C(C=O)=C\c1ccccc1`, “inactive”. Same read-out and setting: to `CN(C)CCCO[C@@H]1[C@H]2OC(C)(C)O[C@H]2O[C@@H]1C(O)CO` (stereo not given in full) belongs “inactive”; to `OCCN1CCN(CCCN2c3ccccc3Sc3ccc(Cl)cc32)CC1`, 25.1 µM (active). With `C[C@@H](O)[C@H](N)C(=O)O`, the Potency entry was “inactive”. The same measure, in the same setting: as for `Cc1cc2nc3c(=O)[nH]c(=O)nc-3n(C[C@H](O)[C@H](O)[C@H](O)CO)c2cc1C`, the entry is “inactive”. On the same count and under the same terms, as for `O=C1O[C@H]([C@@H](O)CO)C(O)=C1O`, the entry is “inactive”; as for `CCC(=O)c1ccc(O)cc1`, “inactive”; as for `O=C(O)c1ccccn1`, “inactive”. On the same count and under the same terms, as for `C[C@H]1O[C@H](O[C@H]2[C@H](O)[C@@H](O)[C@@H](O[C@H]3[C@H](O)[C@@H](O)[C@H](O)O[C@@H]3CO)O[C@@H]2CO)[C@H](O)[C@@H](O)[C@@H]1N[C@H]1C=C(CO)[C@@H](O)[C@H](O)[C@H]1O`, the entry is “inactive”.

Take `O=c1[nH]c(=O)c2[nH]c(=O)[nH]c2[nH]1`: the activity change, negative = cytotoxicity is 6.78% [at 11.6 µM]. As to `CO/N=C(\C(=O)N[C@@H]1C(=O)N2C(C(=O)O)=C(CSc3nc(=O)c(O)nn3C)CS[C@H]12)c1csc(N)n1`, the Potency entry is “inactive”. Still for that read-out and setting: as for `Cc1ccc2nc(N)[nH]c(=O)c2c1Sc1ccncc1`, the entry is “inactive”. On the same count and under the same terms, as for `CC(=O)CCC(=O)O`, the entry is “inactive”. On the same count and under the same terms, as for `COc1ccc(S(=O)(=O)Nc2nnc(CC(C)C)s2)cc1`, the entry is “inactive”; as for `O=C(CCCN1CCN(c2ccccn2)CC1)c1ccc(F)cc1`, “inactive”; as for `O=C(O)CC(O)C(=O)O` (stereo not given), “inactive”. For `Cc1ncc([N+](=O)[O-])n1CC(O)CCl` (stereo not given), the Potency result was “inactive”. Still for that read-out and setting: to `NC(=O)NC(=O)Cc1ccccc1` belongs “inactive”; to `CCOc1nc2cccc(C(=O)O)c2n1Cc1ccc(-c2ccccc2-c2nn[nH]n2)cc1`, “inactive”; to `CCCCN(CCCC)CCCOC(=O)c1ccc(N)cc1`, “inactive”. Same read-out and setting: as for `Cc1cc(CC(=O)O)n(C)c1C(=O)c1ccc(Cl)cc1`, the entry is “inactive”; as for `O=C(O)Cc1sc(-c2ccccc2)nc1-c1ccc(Cl)cc1`, “inactive”. Still for that read-out and setting: to `c1ccc(CN(CC2=NCCN2)c2ccccc2)cc1` belongs “inactive”.

For `N[C@@H](CSCCCO)C(=O)O`, the Potency result was “inactive”.

In the case of `NCC(=O)CCC(=O)O`, the Potency entry is “inactive”.
